PAX8 inh HTS: inhibitors of PAX8 transcriptional activity in RMG-I cells. RMG-I TPO-luciferase reporter, SteadyGlo, 24 h. inhibition, % at 12.6 µM. 360,000 tested, 1.2% active;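 active = mean replicate inhibition at least 60% with every replicate also reaching 60%; inconclusive = only one of the two criteria is met; inactive = mean below 60% and not all replicates reaching 60%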;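 note: luciferase light reporting Pax8 driven TPO promoter activity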
EWS-Fli inh: EWS/Fli transcriptional activity inhibition; A673 NR0B1-luciferase reporter, viability-normalised; 350,000 tested, 0.67% active; inhibition, % at 12.6 µM;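 active = mean inhibition of at least 50% after viability correction, with every replicate also passing that limit; inconclusive = mean reaches 50% but only one of two replicates passes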;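 note: firefly luciferase signal divided by Alamar Blue viability fluorescence both relative to DMSO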
LGR2 inh: Drosophila LGR2 receptor signaling inhibition | HEK293 LGR2, CRE-luciferase, bursicon-stimulated, 4 h | inhibition, % at 9.99 µM | 380,000 tested, 0.35% active;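 active = drop in luminescence signal, shown as inhibition above about 50% in the replicate tests, limit read from the data, passing the limit was not always enough; inconclusive = probably only some replicates passing the limit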;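 note: agonist challenge used bursicon conditioned medium at about half maximal strength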
CFTR F508del cor: CFTR F508del correction in bronchial cells. CFBE cells, YFP halide quenching; stimulated with forskolin plus potentiator P3; % fluorescence drop versus neutral controls. activity (quench increase), % at 7.58 µM. 350,000 tested, 0.36% active. AID 720511;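 active = mean added fluorescence quench of at least 8% versus neutral control, with both replicates also reaching 8%; inconclusive = only one of the mean or replicate conditions met; inactive = mean below 8% and not both replicates reaching 8%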;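 note: cells transiently co-express mutant CFTR-F508del with the halide-sensitive YFP; corrector assay measuring rescue of mutant channel to the surface after 24 h compound exposure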
Each line names hits and unclear results; the compound was inactive in the other large screens. Hits are enriched below; roughly 1.8% of the tested compounds scored in any of these assays.

C[C@@H]1CCCCO[C@@H](CN(C)Cc2ccc(C(F)(F)F)cc2)[C@H](C)CN([C@H](C)CO)C(=O)c2cc(NC(=O)CCCN(C)C)ccc2O1	none (no result: PAX8 inh HTS)
COc1ccc(-c2nnc3cccc(Cl)n23)c(OC)c1	none
COc1ccccc1N1CCN(Cc2cc(Br)c(O)c3ncccc23)CC1	PAX8 inh HTS 100
O=C(Nc1ccc(C(F)(F)F)cc1)N1C[C@@H]2N[C@H](C1)C2c1ccc(-c2cccc(F)c2)cc1 (some centres not stated)	PAX8 inh HTS 88.5
Cc1ccc(-c2ccc([C@@H]3[C@@H]4CN(Cc5ccccc5F)C[C@H]3N4)cc2)cc1	PAX8 inh HTS 89.4
CCCCn1nc(NC(=O)CC)c2cc3cc(OC)ccc3nc21	CFTR F508del cor 9.6
Cc1nc2nc(C)c(NS(=O)(=O)c3ccc4c(c3)CCCC4)c(=O)n2[nH]1	none
CC1(C)Oc2ccc(C(=O)Nc3ccccc3)cc2N(CC#N)C1=O	none
FC(F)(F)c1cnc(NNC(=S)Nc2ccc(Cl)cc2)c(Cl)c1	PAX8 inh HTS 76 (no result: EWS-Fli inh, CFTR F508del cor)
CC1CCN(C(=O)c2[nH]cnc2C(=O)Nc2cccc(Cl)c2)CC1	none
CC1CC(C)C(=O)C(C(CC2CC(=O)NC(=O)C2)OC(=O)CC(=O)c2ccccc2)C1 (configuration not stated)	PAX8 inh HTS 84.5, LGR2 inh 82.5
Cc1[nH]nc(-c2cccnc2)c1N=NN(C)C	PAX8 inh HTS 70.8, EWS-Fli inh 55.3
COc1ccc(C(=O)N2CCN(c3ncnc4c(-c5ccccc5)nsc34)CC2)cc1	none (no result: EWS-Fli inh, LGR2 inh, CFTR F508del cor)
C[C@H]1CCCCO[C@H](CN(C)Cc2ccc(C(=O)O)cc2)[C@@H](C)CN([C@@H](C)CO)C(=O)c2cc(NC(=O)C3CCCCC3)ccc2O1	none
C[C@H]1CCCCO[C@@H](CN(C)S(=O)(=O)c2ccc(Cl)cc2)[C@@H](C)CN([C@@H](C)CO)C(=O)c2cc(NS(=O)(=O)c3ccccc3)ccc2O1	PAX8 inh HTS inconclusive
Cc1nc2oc3c(NCc4ccccc4)ncnc3c2c2c1COC(C)(C)C2	none (no result: EWS-Fli inh, LGR2 inh, CFTR F508del cor)
Cc1ccc(OCC(=O)N/N=C\c2c(C)[nH]n(-c3ccccc3)c2=O)c([N+](=O)[O-])c1	none (no result: LGR2 inh)
CCN(CC)c1ccc(/C=N/Nc2nc(C)cc(=O)[nH]2)c(O)c1	PAX8 inh HTS 74.6
O=C(CN1CCN(S(=O)(=O)c2ccc(F)c(Cl)c2)CC1)N1CCc2ccccc2C1	CFTR F508del cor 15.9
CCN(CC)CC(C)(C)C(=O)/C=C/c1ccc(/C=C/C(=O)C(C)(C)CN(CC)CC)cc1	PAX8 inh HTS 122.9, EWS-Fli inh 71.2, LGR2 inh 102.8
Cc1ccc(S(=O)(=O)c2cc3ccccc3oc2=Nc2ccc3c(c2)OCCO3)cc1	none (no result: EWS-Fli inh, CFTR F508del cor)
C[C@@H]1CN([C@H](C)CO)C(=O)c2cc(N(C)C)ccc2O[C@@H]1CN(C)Cc1ccc(C(=O)Nc2ccccc2N)cc1	EWS-Fli inh 74, CFTR F508del cor 9.2 (no result: LGR2 inh)
CC(=O)c1ccc(Nc2cc(C)nc3ccc(C)cc23)cc1	LGR2 inh 62.2 (no result: CFTR F508del cor)
COc1ccc(-c2cc(C(F)(F)F)nc(S(=O)(=O)CCCC(=O)Nc3cc(C)on3)n2)cc1OC	PAX8 inh HTS 90, LGR2 inh 90
Cc1cccc(C(=O)N[C@H](C(=O)Nc2ncc(C)s2)C(C)C)c1	PAX8 inh HTS 70.4
CCOC(=O)C1=CN(Cc2cccc(F)c2)S(=O)(=O)N(CC)C1c1ccccc1 (configuration not stated)	PAX8 inh HTS 86.0
COc1ccc(CN2CC(=O)N(c3ccccc3C)C2=S)cc1OC	none
O=C(C1CCC1)N1CC(=O)N2[C@@H](CO)[C@H](c3ccc(C#Cc4cccc(F)c4)cc3)[C@@H]2C1	none
COc1cc2nc(C3CCC3)nc(N3CCN(c4ccccc4OC)CC3)c2cc1OC	PAX8 inh HTS 88.6
Cc1cccc(C)c1NS(=O)(=O)c1ccc2c(c1)NC(=O)CO2	none
COc1ccc(Nc2c3c(nc4ccccc24)CCCC3)cc1OC	none
O=C(C[C@H]1CC[C@H]2[C@@H](COC[C@H](O)CN2Cc2ccc(C(F)(F)F)cc2)O1)NCCc1ccccc1	none (no result: PAX8 inh HTS, EWS-Fli inh)
CC1(C)CC(N2CCCC2)=CC(=[N+]2CCCCC2)C1	none (no result: CFTR F508del cor)
O=C(Nc1ccc(N2CCOCC2)cc1)c1cnccn1	EWS-Fli inh 56.9, LGR2 inh 70.0
COc1cc(S(=O)(=O)n2cnc3ccccc32)ccc1Br	none
CNC(=O)CC1C(=O)N(c2ccc(F)cc2)C(=S)N1NC(=O)c1ccc(Cl)cc1 (configuration not stated)	CFTR F508del cor 8.0
C[C@@H]1CN([C@H](C)CO)C(=O)c2cc(NC(=O)CCC(F)(F)F)ccc2O[C@@H](C)CCCCO[C@@H]1CN(C)Cc1ccc(C(F)(F)F)cc1	PAX8 inh HTS 83
CCN(C(=O)CCc1cn(CC)c2ccccc12)c1ccc(Oc2cccnc2)cc1	none
Cc1ccc(CN2CC(C(=O)OCc3ccccc3Cl)CC2=O)cc1 (configuration not stated)	none
COC(=O)C1=C(C)N(Cc2cccc(C(F)(F)F)c2)C(=NCc2cc(OC)c(OC)c(OC)c2)NC1c1ccccc1 (configuration not stated)	none
Cc1c(Cc2ccccc2)sc(NC(=O)/C=C/c2cccc3ccccc23)c1C(N)=O	EWS-Fli inh 60.0 (no result: CFTR F508del cor)
c1ccn2cc(-c3ccc4c(c3)OCCO4)nc2c1	EWS-Fli inh 54.1, LGR2 inh 90.6
C[C@@H]1CN([C@H](C)CO)S(=O)(=O)c2ccc(C#Cc3cccc(F)c3)cc2O[C@H]1CN(C)C(=O)NC1CCCCC1	PAX8 inh HTS 68
Brc1ccc2c(c1)C(C1=NCCN1)c1ccccc1CS2 (configuration not stated)	EWS-Fli inh 58.0, CFTR F508del cor 10.8
O=C(Nc1ccccc1F)N1CCCCN2[C@H](CO)[C@@H](c3ccc(/C=C/c4ccccc4)cc3)[C@@H]2C1	none
COC(=O)C1=C(C)N(Cc2ccc(C(F)(F)F)cc2)C(=NCc2ccccc2)NC1c1cccc(C(F)(F)F)c1 (configuration not stated)	PAX8 inh HTS inconclusive

Assay outcomes deposited in PubChem by Broad Institute.
